We go through 16 compounds from PubChem BioAssay (NCI).

SMILES strings stand for the structures. About 83,000 compounds went through this panel and 20% of them were active in at least one assay; those are over-represented in the sample as a whole.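 Treatment: one concentration, 48 hours, 96-well format. Scoring: percent growth, with anything below 10 considered active.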 Values without a mark were called inactive. Calls of active or inactive are those of the source.

Common to all, as to assay: NCI-60 one-dose screen, 48 h (100 = growth as untreated, 0 = no growth, -100 = all killed)
Common to all, as to details: 10 µM unless noted

Experiment [1] has as its system T-47D breast.
Experiment [2] has as its system BT-549 breast.
Experiment [3] concerns MDA-MB-435 melanoma.
Experiment [4] has as its system SW-620 colon.
For experiment [5], the system named is MCF7 breast.
Experiment [6] deals with HCT-116 colon.
The test system of experiment [7] is HCC-2998 colon.
Experiment [8] relates to KM12 colon.

`NC(CSC(c1ccccc1)(c1ccccc1)c1ccc(Cl)cc1)C(=O)O` (stereo not drawn): the growth in experiment [1] was 23.7%; in experiment [2], 27.1%; in experiment [3], -40.2% (active); in experiment [4] it was 19.2%; in experiment [5], 8.48% (active); in experiment [6], 4.19% (active). For the same compound, the results for the growth in experiment [7] and in experiment [8] were -36.3% (active) and 1.65% (active), respectively.
As to `COc1cc2c(cc1-c1c(C)noc1C)ncc1nc(C3CCOCC3)n([C@H](C)COC(F)F)c12`, the growth is 46% in experiment [1]; 68.8% in experiment [2]; 40.6% in experiment [3]; 59% in experiment [4]; 19.2% in experiment [5]; 40.4% in experiment [6]. The growth in experiment [7] was 47.7%; in experiment [8], 47%.
As for `COc1ccc(O)c(N=Nc2nccs2)c1`, the growth in experiment [1] was 37%; in experiment [2], 95.6%; in experiment [3], 104%; in experiment [4] it was 62.3%; in experiment [5], 64.3%; in experiment [6], 65.5%. Besides, the figures for the growth in experiment [7] and in experiment [8] were 89.4% and 73.3%, respectively.
Consider `O=C(/C=C/c1ccc(C(F)(F)F)cc1)Nc1ccc(C=C2c3ccccc3C(=O)c3ccccc32)cc1`, for which the growth in experiment [1] was 50.3%; in experiment [2], 57.6%; in experiment [3] it was 6.92% (active); in experiment [4], 65.3%; in experiment [5] it was 46.5%; in experiment [6] it was 38.3%. In addition, the growth is 78.3% in experiment [7] and 25.9% in experiment [8].
With `NC(N)=N/N=C(/c1ccccc1)c1ccc(F)cc1`, the growth is 51.2% in experiment [1]; 14.7% in experiment [2]; -19.2% (active) in experiment [3]; 28.8% in experiment [4]; 12.3% in experiment [5]; 2.71% (active) in experiment [6]. Moreover, the growth is -43.7% (active) in experiment [7] and -7.82% (active) in experiment [8].
For the compound `COc1cccc(C2=NN3C(C2)c2cc(Br)cc(OC)c2OC32CCN(Cc3ccccc3)CC2)c1` (stereo not drawn), the growth in experiment [1] was 108%; in experiment [2] it was 110%; in experiment [3] it was 98.3%; in experiment [4] it was 96.3%; in experiment [5], 96.3%; in experiment [6] it was 114%. For the same compound, the growth is 99.2% in experiment [7] and 103% in experiment [8].
As for `Clc1ccc2c(NCCNc3nc(N4CCCCC4)nc4ccccc34)ccnc2c1`, the growth in experiment [1] was -29.7% (active); in experiment [2], 53.7%; in experiment [3], -66.4% (active); in experiment [4], -36.6% (active); in experiment [5] it was 14.5%; in experiment [6] it was -25.4% (active). The results for the growth in experiment [7] and in experiment [8] were 10.6% and 7.18% (active), respectively.
Turning to `O=C(CN1C(=O)/C(=C/c2ccc(Cl)cc2)SC1=S)NCCCN1CCOCC1`, the growth in experiment [1] is 84.3%; in experiment [2], 102%; in experiment [3] it was 102%; in experiment [4], 102%; in experiment [5] it was 92.8%; in experiment [6], 102%. Further, the growth in experiment [7] is 102%; in experiment [8] it was 104%.
On to `CC1=NN(c2nc(-c3ccc(Cl)cc3)c(C#N)c(N3CCOCC3)n2)C(=O)C1`, for which the growth in experiment [1] was 93.3%; in experiment [2] it was 66.1%; in experiment [3], 87.8%; in experiment [4], 85.2%; in experiment [5], 94.4%; in experiment [6], 94.3%. Also, the growth in experiment [7] was 98.5%; in experiment [8], 99.7%.
`Cc1cc(NS(=O)(=O)c2ccc(-c3cnc(C4CC4)o3)cc2)ccc1Cl`: the growth in experiment [1] was 32.4%; in experiment [2] it was 28.8%; in experiment [3], 0.57% (active); in experiment [4], 21.7%; in experiment [5] it was 11.1%; in experiment [6] it was 13.3%. Moreover, the results for the growth in experiment [7] and in experiment [8] were 25.1% and 27%, respectively.
Take `O=c1cc(/C(=C2/C=CC=N2)c2ccc[nH]2)c2cc(Cl)ccc2o1`: the growth in experiment [1] is 32%; in experiment [2], 52.1%; in experiment [3], 9.82% (active); in experiment [4] it was 34.8%; in experiment [5] it was 70.9%; in experiment [6] it was 44.2%. Further, the values for the growth in experiment [7] and in experiment [8] were 89.7% and 38.9%, respectively.
With `CCN1CCN(c2nc(NCCNc3ccnc4cc(Cl)ccc34)c3ccccc3n2)CC1`, the growth in experiment [1] is -10.8% (active); in experiment [2], 51.8%; in experiment [3], -66.2% (active); in experiment [4], 1.44% (active); in experiment [5], 18.6%; in experiment [6], 1.44% (active). Further, the growth in experiment [7] was 35.8%; in experiment [8], 7.58% (active).
As to `C=C1c2nc3ccccc3n2C=C(c2ccc(Cl)cc2)N1Cc1ccc(OC)cc1`, the growth in experiment [1] was 48%; in experiment [2] it was 97.8%; in experiment [3] it was 97.9%; in experiment [4], 92.7%; in experiment [5], 54%; in experiment [6], 63.5%. In addition, the values for the growth in experiment [7] and in experiment [8] were 80.4% and 95.4%, respectively.
With `Cn1cccc1-c1nc2c3c(ccc2[nH]1)C(=O)c1ccccc1C3=O`, the growth in experiment [1] was -18.8% (active); in experiment [2], 71.7%; in experiment [3], 105%; in experiment [4] it was 105%; in experiment [5] it was 11.6%; in experiment [6] it was 83.7%. Besides, the growth was 86.3% in experiment [7] and 73.6% in experiment [8].
On to `O=C(/C=C/c1cccc(Cl)c1)c1ccc(O)c(CN2CCN(c3cc4c(cc3F)c(=O)c(C(=O)O)cn4C3CC3)CC2)c1`, for which the growth was 44.9% in experiment [1]; 34% in experiment [2]; 44.7% in experiment [3]; 21.4% in experiment [4]; 28.3% in experiment [5]; 6.6% (active) in experiment [6]. In addition, the growth was 61.3% in experiment [7] and 51.2% in experiment [8].
In the case of `CCC([N+](=O)[O-])S(=O)(=O)c1ccc(C)cc1` (stereo not drawn), the growth in experiment [1] is 92.6%; in experiment [2], 109%; in experiment [3] it was 113%; in experiment [4], 104%; in experiment [5], 101%; in experiment [6], 98.7%. For the same compound, the growth in experiment [7] is 64.5%; in experiment [8] it was 136%.
